About 13,000 (27%) of roughly 48,000 compounds showed an effect of 50% or more. This is one part of the list.
system: Wolbachia pipientis; assay: Anti-Wolbachia Cell-Based Screen; type: functional; parameters: scale not given: in the data most compounds retested in dose-response had high values; conditions: 5 µM

SMILES | Percent Effect [%]
Cc1nccn1CCCn1cncc1-c1ccc2c(c1)CCC(C)N2C.Cl (stereo not drawn) | 102.7
COc1ccc2[nH]c(CNc3cc(C4CCNCC4)nc(C)n3)cc2c1 | -0.5265
CCOCC1CN(C(=O)Cc2ccsc2)Cc2ccnn2C1.O=C(O)C(F)(F)F (stereo not drawn) | 4.742
CC(C)c1noc(CCCC(=O)N2CCN(C)CC2c2ccccc2)n1 (stereo not drawn) | 5.23
O=C(NCCN1CCCC1)c1ccc2c(-c3nccs3)noc2c1 | 3.961
CC(NC1(CNS(=O)(=O)N(C)C)CCCC1)c1ccccc1 (stereo not drawn) | -3.44
O=S(=O)(NCC1CCOC1)N1CCc2ccccc2C1 (stereo not drawn) | 0.4119
CCn1cnnc1CNC(=O)c1cc(Cl)ccc1O | 6.278
CC(C)OCCN1CCN(C(=O)c2cccc(-n3cccn3)n2)CC1 | -4.895
CC(C)CNC(=O)NC(=O)CNc1ccccc1SCC(C)C#N (stereo not drawn) | 9.026
CCN(CCCc1ccccc1C)S(C)(=O)=O | 5.478
CC(C)CN1CCCC(c2nc(O)c3cc(F)ccc3n2)C1 (stereo not drawn) | 102.2
CCOCC1CN(S(=O)(=O)c2cccc(C)c2)Cc2nccn2C1 (stereo not drawn) | 102.9
c1cncc(NCCNC2CCSC2)c1 (stereo not drawn) | 14.04
c1cncc(CN2CCn3cc(CN4CCCCC4)nc3C2)c1 | 99.27
NC(=O)Cc1ccc(NC(=O)C2CCOCC2)cc1 | -3.616
Oc1ccc(N2CCN(Cc3cc4c(cc3Br)OCCO4)CC2)cc1 | -10.73
CCN1CCOC(CNCc2ccc(OC)c(F)c2)C1 (stereo not drawn) | -3.361
CS(=O)(=O)N1Cc2nccn2CC(CN2CCCC2=O)C1 (stereo not drawn) | -14.04
CS(=O)(=O)N1CCOCC2(CCN(C(=O)c3cccnc3)CC2)C1.O=C(O)C(F)(F)F | -2.226
Cc1ccc(NC2CCN(C(=O)CCOCC(F)(F)F)CC2)nn1 | 69.22
Cc1noc(CS(=O)(=O)CC(=O)NC(C)c2ccccc2)n1 (stereo not drawn) | -0.1878

SMILES | Percent Effect [%]
O=C1C(Nc2ccc3nccnc3n2)CCN1c1ccccc1F (stereo not drawn) | -13.15
CC(C)c1nc(CN2CCN(Cc3ccccn3)CC2)cs1 | -4.826
CCc1ccc(CN2CCC3(CCCN(C(=O)c4cnccn4)C3)C2)o1.O=C(O)C(F)(F)F (stereo not drawn) | 23.64
CC(C)c1cccc(CSc2nnc(CN3CCCC3=O)o2)n1 | 6.014
O=C(COc1ccc(Br)cc1F)Nc1cn[nH]c1 | -2.369
O=C(c1cn(-c2ccccc2)nn1)N1CCCC(n2cccn2)C1 (stereo not drawn) | 123.4
COc1cccc2c1N(Cc1noc(C3CC3)n1)CCC2 | -4.254
CCc1noc(C(C)N2CCN(Cc3cnc(C)cn3)CC2)n1 (stereo not drawn) | 14.64
COCCN(C)C[C@@H]1CN(C(=O)c2c(F)ccc(OC)c2F)C[C@@H]1CO | -13.51
CC(C)C[C@H](N)COc1cccc(F)c1Oc1ccc(Cl)cc1 | 75.53
COCC1CN(S(=O)(=O)c2cccc(F)c2)Cc2nccn2C1 (stereo not drawn) | 114.5
CN1CCN(c2ccc(C(=O)N3CCCC(c4ncc[nH]4)C3)cc2)CC1 (stereo not drawn) | -9.853
COCCC(=O)N1CCC(c2cc(O)n(C)n2)C1 (stereo not drawn) | 94.23
Cc1ccc(C(=O)N(Cc2ccc(F)cc2)C2CC2)c(=O)[nH]1 | -2.478
C[C@@H]1CN(C(=O)C2(Cn3cccn3)CC2)C[C@@]1(O)C1CCC1 | 109.7
CCCc1n[nH]c(C2CN(C(=O)C3=COCCC3)CCO2)n1 (stereo not drawn) | -2.018
CCn1cc(CN2CCCN(C(=O)c3cc(C)no3)CC2)cn1 | 149.7
CC(C)CN1CCc2[nH]cnc2C12CCN(C(=O)c1cnn(C)c1)CC2 | 18.71
CN(Cc1ccc(F)cc1)S(=O)(=O)N1CCOCC1 | -4.525
Cc1cnccc1NCCNC(=O)C1CCCN(Cc2ccco2)C1 (stereo not drawn) | 5.628
O=C(C1CCCC1)N1CCCC(c2nc(O)cc(-c3ccncc3)n2)C1 (stereo not drawn) | 85.76
O=C(CNCC1(O)CCCN(Cc2cccc(F)c2F)C1=O)NC1CC1 (stereo not drawn) | -1.283

SMILES | Percent Effect [%]
CC(=O)N(Cc1noc(C)n1)C1CCN(Cc2c(C)noc2C)C1 (stereo not drawn) | 106.6
COc1cc2cc(C(=O)N[C@@H](C)C(=O)O)n(C)c2c(OC)c1OC | 6.023
Cc1ccc(N2CCCC(NCC(=O)Nc3cc(C)nn3C)C2)nn1 (stereo not drawn) | 95.11
COc1c(CNC2CCCOc3ccc(F)cc32)c(C)nn1C.Cl (stereo not drawn) | -15.22
COc1ccc(-c2noc(CCC(=O)N3CCOCC3(C)C)n2)cc1 | 3.097
Cc1ccccc1N1CCN(C(=O)c2ncc(F)cc2F)C(C)C1 (stereo not drawn) | 9.425
COCCN1CCCC(c2nccnc2Nc2nc(C)cs2)C1 (stereo not drawn) | 86.28
CN(CCC(C)(C)O)C(=O)C1CCC(=O)N(Cc2ccc(Cl)cc2)C1 (stereo not drawn) | -7.945
CCc1n[nH]c(C2CN(C(=O)c3csnn3)CCO2)n1 (stereo not drawn) | 5.505
COc1ccccc1C(=O)N(C)Cc1ncc(C)c(OC)c1C | -3.019
Cc1cc(C2CCCN(CCCS(C)(=O)=O)C2)n[nH]1 (stereo not drawn) | 81.87
N#CCSCCCN1CCN(C(=O)c2ccc(Cl)cc2)CC1 | 23.02
CCCc1nnc(N2CCC(N3CCCCCC3)CC2)o1 | 12.1
O=C(N1CCOCC1)[C@@]12CCO[C@@H]1CCN(Cc1cccc(F)c1)C2.O=C(O)C(F)(F)F | 102.7
CC(C)(C)N1CC(C(=O)N2CCN(CCc3ccccc3)CC2)CC1=O (stereo not drawn) | 4.322
COCc1nc(NC(C)c2c(C)n[nH]c2C)c2cnn(C)c2n1 (stereo not drawn) | 8.424
CC(CN(C)C)Nc1nc(O)cc(Cc2ccccc2F)n1 (stereo not drawn) | 94.63
CCN(CC)S(=O)(=O)c1csc(C(=O)N2CCC(C(N)=O)CC2)c1 | 5.806
CC(C)n1nc(CNc2ncccn2)c2c1CN(C)CC2.O=C(O)C(F)(F)F.O=C(O)C(F)(F)F.O=C(O)C(F)(F)F | -10.41
COc1cc(C(=O)NCc2cc(N3CCOCC3)ncn2)ccn1 | 5.956
O=C(NCCc1ccsc1)Nc1cccnc1N1CCCC1 | 0.6987
O=C1N(c2ccc(Cl)cc2)Cc2n[nH]c(=O)n21 | 3.53

SMILES | Percent Effect [%]
Cc1cc(CN(CCCO)c2ccccc2)on1 | -3.081
Cc1ccc(NC2COC3(CCN(CC(C)C)CC3)C2)nn1.O=C(O)C(F)(F)F (stereo not drawn) | -1.394
Cc1nn(C)c(C)c1-c1ccc(=O)n(C(C)C(=O)NC(C)(C)C)n1 (stereo not drawn) | 122.1
Cc1cnc(C(=O)NCc2ccnc(N(C)C)c2)cn1 | 122.7
CCC(NC(=O)c1ccc2[nH]ccc2c1)C(=O)N1CCOCC1 (stereo not drawn) | 6.827
CO[C@@H]1CN(C)S(=O)(=O)[C@@]12CCN(Cc1ccccc1)C2 | 116.7
Cn1cc(CN2CCCN(CCCc3ccccc3)CC2)cn1 | 4.066
Cc1nccn1CCC1CCN(c2ncccn2)CC1 | -9.43
Cc1ccc(NC(=O)NCC2CCS(=O)(=O)C2)cc1Cl (stereo not drawn) | 41.82
N#Cc1ccc(NCCCOCC2CCCO2)c(F)c1 (stereo not drawn) | -11.95
Cc1cc(CNC(=O)CC2CN(C(=O)OC(C)(C)C)C2)ccc1F | -41.83
COC1CN(C(=O)OCC(C)C)CCC(=O)N(C)c2ccccc21 (stereo not drawn) | 62.93
CC(C)N1CCC(O)(CNC(=O)CC2OCCc3ccccc32)CC1 (stereo not drawn) | -11.76
CCOC1CC2(CCN(CCO)CC2)c2ccc(C)cc21 (stereo not drawn) | 12.38
CN(C)c1nccc(-c2c[nH][nH]c2=O)n1 | 105.1
COc1ccc(-c2n[nH]cc2CN(C)CCC2CCOCC2)cc1F | -12.67
CSCCC(O)C(=O)N1CCN(Cc2cccc(Cl)c2)CC1 (stereo not drawn) | 8.238
Cn1cc(CN2CCC[C@]3(C(=O)O)CN(c4ncccn4)C[C@@H]3C2)cn1.O=C(O)C(F)(F)F | 8.279
O=C(Nc1cnn(CCN2CCOCC2)c1)c1cc(F)ccc1F | -10.74
COCCC(=O)N1C[C@@H]2COC[C@]2(COCc2cccnc2)C1 | -10.08
N#Cc1cccc(OC2CCN(C(=O)c3cncc(O)c3)CC2)c1 | -9.362
CCCc1n[nH]c(C2CN(Cc3nnc(C4CC4)o3)CCO2)n1 (stereo not drawn) | -2.84

SMILES | Percent Effect [%]
Cc1cc(C)n2nc(CC(=O)N[C@H]3C[C@H]4CN(C)CCN4C3)nc2n1 | -5.28
NC(=O)C1CCN(CCCNC(=O)Nc2nncs2)CC1 | 106.6
Cn1cc(CN2C[C@@H]3CN(Cc4ccoc4)CCO[C@@H]3C2)cn1.O=C(O)C(F)(F)F.O=C(O)C(F)(F)F | 1.152
Cc1csc2c(=O)n3c(nc12)CCN(C(=O)c1ccnn1C)CC3 | 126.7
COCCN(C)S(=O)(=O)c1cc(C)cc(F)c1 | -0.1957
CCN1C(=O)C(c2ccccc2)CC12CCN(Cc1cccnc1)CC2.O=C(O)C(F)(F)F.O=C(O)C(F)(F)F (stereo not drawn) | -2.584
Cn1cc(-c2ccnc(NCC3CCN(Cc4ccccc4)C3)n2)cn1 (stereo not drawn) | 1.277
CN(Cc1cc(-c2cccnc2)no1)C(=O)C1CCCN1S(C)(=O)=O (stereo not drawn) | -3.149
CC(C)C1CN(S(=O)(=O)c2cccc(C#N)c2)CCS1 (stereo not drawn) | -18.57
Cn1c(C2CC2)nc2c1CCN(CCc1ccccn1)C2 | -2.558
Cc1nnc(CN2CCCC2c2ccc3c(c2)OCCO3)n1C (stereo not drawn) | 15.49
Cc1cccc(COc2ccc(NC(=O)C(C)NC(N)=O)c(C)c2)c1 (stereo not drawn) | -6.983
CCC(CO)NC(=O)Nc1cc(F)ccc1SCC(F)F (stereo not drawn) | 1.4
CC1CN(C)CCN1C(=O)c1cccn1Cc1cccnc1 (stereo not drawn) | 1.342
COc1ccccc1OC1(C(=O)O)CCN(c2ncccc2F)CC1 | -11.09
CCNC(=O)C1CCCN(c2cccc(C(F)(F)F)n2)C1 (stereo not drawn) | 5.494
Cc1c[nH]nc1C1CCCN(C(=O)c2c(C)noc2C)C1 (stereo not drawn) | 107
O=C(c1cn2ccsc2n1)N1CCOCC(O)(CN2CCCC2)C1 (stereo not drawn) | 6.26
O=C(NCc1cn2c(n1)CN(Cc1ccncc1)CC2)C1CCC1.O=C(O)C(F)(F)F.O=C(O)C(F)(F)F | -6.264
COCCn1cc2c(n1)C(CNC(=O)c1cc(C)[nH]c1C)OCC2 (stereo not drawn) | 94.61

— ChEMBL document CHEMBL3988442, “University of Dundee, Small-Polar-MMV Screening Library” (2021)
